The list is not random: actives were taken first. Their share in the collection is about 19%.
HT1080-NT tox – qHTS for induction of synthetic lethality in tumor cells producing 2HG: qHTS for the HT-1080-NT fibrosarcoma cell line. HT-1080-NT fibrosarcoma viability, CellTiter-Glo ATP luminescence, 48 h. Potency, µM (doses to about 46.1 µM), for inactives: at the top dose activity, negative = less viability, actives largely listed as cytotoxic. hit rate 1.6% among 360,000. AID 686970, 2013;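 note: NT is the 2HG producing partner of a matched IDH1 knockdown line; 0% = DMSO-treated cells and -100% = media-only wells without cells; nearly all actives have a fitted effect of over 55% in size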
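Luminescent CellTiter-Glo readout after 48 hours of compound exposure at 37 degrees C defined viability of HT-1080-NT cells. Activity was normalized to DMSO wells and cell-free media wells; concentration-response curves were fitted and assigned curve classes.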
KB-3-1 tox – qHTS assay for MDR1-selective chemotherapeutics: Primary screen using the parental adenocarcinoma cell KB-3-1; KB-3-1 viability, CellTiter-Glo ATP luminescence, 72 h; Potency, µM (highest dose often 46.1 µM), most hits filed as cytotoxic; hit rate 1.4% among 400,000; AID 1347075, 2019; note: nearly all actives have a fitted effect of over 60% in size
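KB-3-1 cells, DMEM (no phenol red) + 10% FBS; compound by pin transfer, 72 h, 37 °C. Readout: CellTiter-Glo luminescence after 10 min. Data normalized, curve-fitted.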
TDP1 cell CPT – qHTS for Inhibitors of human tyrosyl-DNA phosphodiesterase 1 (TDP1): qHTS in cells in presence of CPT. hit rate 12% among 420,000. chicken DT40 Tdp1-/-;hTDP1 cells + 20 nM CPT, ATP luminescence, 48 h. Potency, µM (highest dose often 46.2 µM), for the others: at the top dose activity change, negative = growth inhibition, most hits filed as inhibitors; note: nearly all actives have a fitted effect of over 55% in size
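Chicken DT40 Tdp1-/- cells complemented with human TDP1, 400 cells/well, exposed to compounds plus 20 nM camptothecin for at least 48 h at 37 C; viability read as ATP content by CellTiter-Glo luminescence.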
DT40 TDP1 no CPT – qHTS for Inhibitors of human tyrosyl-DNA phosphodiesterase 1 (TDP1): qHTS in cells in absence of CPT; DT40 Tdp1-/- hTDP1 cells, no CPT, ATP luminescence, 48 h; Potency, µM (series often up to 46.2 µM), inactives show top-dose activity change, negative = growth inhibition, hits mostly inhibitors; hit rate 15% among 420,000; note: nearly all actives have a fitted effect of over 55% in size
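Chicken DT40 Tdp1-/- cells stably complemented with human TDP1 were seeded at 400 cells/well with DMSO in place of 20 nM camptothecin. After compound pinning, cells grew at least 48 hr at 37 °C; viability read by CellTiter-Glo luminescence.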
HT1080 IDH1KD tx – qHTS for induction of synthetic lethality in tumor cells producing 2HG: qHTS for the HT-1080-IDH1KD cell line | HT-1080 IDH1 knockdown viability, ATP luminescence, 48 h | Potency, µM (top dose mostly 46.1 µM), without a hit: at the highest dose activity, negative = toxicity, actives largely listed as cytotoxic | hit rate 2% among 360,000 | AID 686971, 2013;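 note: 0% = DMSO wells and -100% = cell-free medium wells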
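After a 2 h attachment period, IDH1KD HT-1080 cells took pin-transferred compound for 48 h at 37 °C; ATP-based luminescence after 10 min room-temperature reagent incubation reported viability.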
KB-V1 MDR tox – qHTS assay for MDR1-selective chemotherapeutics: Primary screen using the drug-selected MDR subline cells KB-V1 | AID 1347076, 2019 | Potency, µM (series often up to 46.1 µM), actives largely listed as cytotoxic | KB-V1 MDR cells viability, CellTiter-Glo, 72 h | hit rate 3.4% among 400,000; note: nearly all actives have a fitted effect of over 60% in size
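Following 72 h at 37 degrees C with compound, KB-V1 cell viability was read by CellTiter-Glo luminescence, medium being phenol-red-free DMEM plus 10% FBS; concentration-response parameters came from normalized, curve-fitted qHTS data.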
* = called active by the depositor; i = inactive; ? = inconclusive; nt = not tested or not shown; [ ] = remark or other dose. Calls come from the whole dose curve; as a rule, active = well fitted curve in the direction sought with a large enough effect; inconclusive = small, poorly fitted or top-dose-only effect, or another doubt; inactive = no such curve, though single readings can be large; an effect the other way counts as inactive or inconclusive. Unless noted, % is set by controls: 0 for no effect and ±100 for the full control effect; potency is the fitted concentration of half-maximal effect.

SMILES | HT1080-NT tox | KB-3-1 tox | TDP1 cell CPT | DT40 TDP1 no CPT | HT1080 IDH1KD tx | KB-V1 MDR tox
COc1cc(/C=C/[N+](=O)[O-])ccc1OCc1cccc(C(=O)O)c1 | ? | i | 16µM* | 16µM* | ? | i
CCN(CC(=O)NCc1cccs1)C(=O)/C=C/c1cc(Br)ccc1OC(F)F | 1% | i | ? | ? | -7% | i
O=C(c1cc(COc2cccc(C(F)(F)F)c2)on1)N1C[C@H]2CC[C@H]1C2 | 1% | nt | ? | ? | 0% | nt
COc1ccccc1CN1CCC2(CC1)CCN(C(=O)c1ccncc1)CC2 | nt | nt | 14% | 0% | nt | nt
O=C(NCCc1ccccc1)Nc1ccc(Cl)cc1 | 9% | i | -7% | -8% | 6% | i
Cc1cc(C)cc(NS(=O)(=O)c2ccc(-c3cnc(C4CC4)o3)cc2)c1 | 1.3µM* | 1.2µM* | 0.82µM* | 0.82µM* | 0.65µM* | 4.1µM*
CC1Sc2ccc(S(=O)(=O)N(C)Cc3ccccc3)cc2NC1=O (stereo not given) | -22% | i | -19% | -8% | -18% | i
CC1(C(=O)NS(=O)(=O)c2ccccc2Cl)CCN1C(=O)CCc1cccs1 (stereo not given) | -1% | i | -5% | 0% | 13% | i
Cn1c(CSc2nnc(SCc3ccccc3)s2)nc2ccccc21 | 8% | i | -22% | -29% | -2% | 16µM*
COc1cc(-c2ccc(Cl)cn2)cc2c1OCCN(S(=O)(=O)C[C@]13CC[C@H](CC1=O)C3(C)C)C2 | nt | nt | 13%[9.04 µM] | -6% | nt | nt
CCOC(=O)C1=C(C)N(c2ccc(C)cc2)C(=O)/C1=C\c1cccs1 | 5% | i | ? | -16% | 2% | ?
Cc1cc(N2CCC(C(=O)Nc3ccc(F)cc3)CC2)nc(-c2ccccc2)n1 | -11% | i | -22% | 18µM* | ? | i
COc1ccccc1C1CCN(Cc2c(C)[nH]c3ccccc23)CC1 | -29% | i | 4.6µM* | 5.8µM* | -25% | ?
Nc1nonc1C(=O)NCCNC(=O)c1cccs1 | -3% | i | -5% | 2% | 0% | i
COc1ccc(C(=O)O/N=C(\N)c2ccccn2)cc1 | 13µM* | ? | -18% | -20% | 16µM* | i
O=C(/C=C/c1ccccc1)NCCCNC(=O)/C=C/c1ccccc1 | -18% | i | -6% | -20% | -12% | ?
CCCCOc1ccc(C(=O)Nc2cccc(-n3cnnn3)c2)cc1OC | -8% | i | -32% | -26% | -12% | i
O=C(c1cccc(S(=O)(=O)N2CCc3ccccc3C2)c1)N1CCN(c2ccc(O)cc2)CC1 | -10% | ? | 15µM* | 12µM* | -20% | 13µM*
CCOc1ccc(C(C(=O)NC2CCCCC2)N(C(=O)c2ccccn2)c2cccnc2)cc1 (stereo not given) | 3% | i | 2% | -2% | 3% | i
Cc1cccc(C(=O)NN2S(=O)(=O)c3ccccc3S2(=O)=O)c1 | ? | i | -8% | 3% | 13% | i
CC(Oc1ccccc1)C(=O)Nc1ccccc1C(=O)OCc1cc(=O)n2nc(C(C)C)sc2n1 (stereo not given) | nt | nt | ? | 21µM* | nt | nt
COc1ccc(C(=O)N/C(=C\c2cn(S(=O)(=O)N(C)C)c3ccccc23)C(=O)NCCCN2CCOCC2)cc1 | -10% | i | -20% | -7% | -7% | i
CC(=O)Nc1cc(-c2ccc(N3CCN(C)CC3)cc2)cn2c(-c3ccccc3)cnc12 | ? | i | 21µM* | 16µM* | 21µM* | i
Cc1nn(C(C)(C)C)c(OC(=O)c2ccc3c(c2)OCO3)c1S(=O)(=O)c1ccccc1 | 21µM* | i | -25% | -29% | ? | i
CC1CC2(CCCCC2)Nc2c1ccc1ccccc21 (stereo not given) | 2% | i | ? | 10µM* | -2% | i
SMILES | HT1080-NT tox | KB-3-1 tox | TDP1 cell CPT | DT40 TDP1 no CPT | HT1080 IDH1KD tx | KB-V1 MDR tox
CCN(CC)c1ccc(NS(=O)(=O)c2cc(-c3onc(C)c3C)ccc2OC)c(C)c1 | nt | nt | 23µM* | ? | nt | nt
Cc1cccc(CC(=O)NCC(=O)NCc2cc(=O)n(C)c(=O)n2C)c1 | 4% | i | 12µM* | ? | 8% | ?
Cc1cccc(CNC(=O)CCCN2C(=O)CCn3nc(-c4cn(C)c5ccccc45)cc32)c1 | nt | ? | 23µM* | ? | nt | i
COC(=O)[C@]1(C)CCC[C@@]2(C)C3CC[C@@]4(C)C[C@]3(CCC21)CC(=O)N4Cc1ccc(OC)cc1 (stereo not given in full) | -15% | ? | 12µM* | 6.5µM* | -12% | i
COc1ccc(CNCCc2ccccc2)cc1OCC(N)=O | 17% | i | -4% | 1% | -14% | ?
Cc1c(NC(=O)c2nn(CC(C)C)c(=O)c3ccccc23)c(=O)n(-c2ccccc2)n1C | 1% | i | -2% | -14% | 11% | i
COc1ccc(NC(=S)N/N=C2\CC(C)(C)Oc3ccc(OC)cc32)cc1 | -11% | i | 5.8µM* | 4.1µM* | -21% | i
CCOC(=O)c1c(-c2ccco2)csc1NC(=O)CSc1nnc(N)s1 | ? | i | ? | ? | ? | i
C=CCn1c(SCc2ccc(C#N)cc2)nnc1-c1ccccc1 | -10% | i | -19% | -3% | 5% | 9.2µM*
CC(=O)c1ccc(NC(=O)C2CCCN(c3ncnc4c3nc3n4CCCCC3)C2)cc1 (stereo not given) | 2% | i | ? | 13µM* | 8% | i
CN(C(=O)COC(=O)CCC(=O)c1ccccc1)c1c(N)n(Cc2ccccc2)c(=O)[nH]c1=O | -12% | i | -27% | -23% | -5% | i
COc1cc(OC)cc(-c2cc3nc4c(c(N5CCN(c6ncccn6)CC5)n3n2)CCCC4)c1 | 12% | i | ? | 23µM* | 0% | i
CC(=O)Nc1ccc(NC(=O)CSc2ncc(C(=O)Nc3ccc(Cl)cc3)c(=O)n2C)cc1 | -26% | i | ? | ? | ? | i

Assay outcomes: PubChem BioAssay, National Center for Advancing Translational Sciences (NCATS)
